# Results from PubChem BioAssay (NCI).
# About 79,000 compounds went through this panel and 15% of them were active in at least one assay; those are over-represented in the sample as a whole. Unmarked numbers belong to inactive results. Activity calls are given as the source filed them. No stated cut-off is given here; in the data, active means growth inhibition above about 70%; inactive means the rest.
# Assays:
# [1] = NCI Yeast Anticancer Drug Screen. Data for the rad52 strain (AID 147);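 further: 0% = growth of vehicle-treated control cultures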; conditions: S. cerevisiae rad52 mutant growth inhibition, stronger effect = higher value
# Method in brief: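 Compounds are applied to a genetically defined yeast strain lacking normal DNA damage repair, and inhibition of growth is expressed relative to cultures given vehicle only.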
# [2] = NCI Yeast Anticancer Drug Screen. Data for the wt1 strain (AID 149);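 further: 0% = growth of vehicle-treated wt1 cultures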; conditions: S. cerevisiae wt1 strain (SPY 50644) growth inhibition, stronger effect = higher value
# Method in brief: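 Growth inhibition read against vehicle controls after compound exposure of the wt1 yeast strain.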
# [3] = NCI Yeast Anticancer Drug Screen. Data for the rad50EPP+ strain (AID 151);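 further: 0% = growth of vehicle-treated control cultures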; conditions: S. cerevisiae rad50 mutant strain, stronger effect = higher value
# Method in brief: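 Compounds were applied to the rad50EPP+ yeast strain, which bears a defined DNA repair alteration, and growth inhibition was determined relative to vehicle-treated cultures.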
# [4] = NCI Yeast Anticancer Drug Screen. Data for the mgt1 strain (AID 153); conditions: S. cerevisiae mgt1 mutant growth inhibition, stronger effect = higher value
# Method in brief: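 Strain: mgt1 yeast, one of a set carrying defined DNA damage repair or cell cycle control alterations. Compound-treated growth compared with vehicle.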
# [5] = NCI Yeast Anticancer Drug Screen. Data for the mec2-1 strain (AID 157); conditions: S. cerevisiae mec2-1 strain, stronger effect = higher value
# Method in brief: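 Strain: mec2-1 (DNA repair/cell cycle alteration). Compound exposure, then growth measured; inhibition expressed relative to vehicle.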
# [6] = NCI Yeast Anticancer Drug Screen. Data for the rad14 strain (AID 159);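 further: 0% = growth of vehicle-treated control cultures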; conditions: S. cerevisiae rad14 strain growth inhibition, stronger effect = higher value
# Method in brief: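 Growth inhibition vs vehicle controls; genetically altered yeast strain (DNA damage repair defect) treated with test compounds.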
# [7] = NCI Yeast Anticancer Drug Screen. Data for the sgs1 mgt1 strain (AID 161);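 further: 0% = growth of cultures given vehicle only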; conditions: S. cerevisiae sgs1 mgt1 strain, stronger effect = higher value
# Method in brief: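 Genetically altered yeast, compound exposure, growth inhibition relative to vehicle.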
# [8] = NCI Yeast Anticancer Drug Screen. Data for the CLN2oe strain (AID 163);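 further: 0% = growth of vehicle-only control cultures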; conditions: S. cerevisiae CLN2oe strain, stronger effect = higher value
# Method in brief: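 Growth of a genetically modified yeast strain is measured after compound exposure and compared with cultures given vehicle alone.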
# [9] = NCI Yeast Anticancer Drug Screen. Data for the cln2 rad14 strain (AID 165);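 further: 0% = growth equal to vehicle treated cultures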; conditions: S. cerevisiae cln2 rad14 strain, stronger effect = higher value
# Method in brief: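 Compounds are applied to the cln2 rad14 yeast strain, and growth is then compared with that of vehicle-treated cultures to give inhibition.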
# [10] = NCI Yeast Anticancer Drug Screen. Data for the bub3 strain (AID 167); conditions: S. cerevisiae bub3 mutant strain, stronger effect = higher value
# Method in brief: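 Readout: yeast growth inhibition, expressed relative to vehicle-only wells. The test organism is a mutant strain from a panel with lesions in DNA repair or checkpoint genes.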
# [11] = NCI Yeast Anticancer Drug Screen. Data for the wt2 strain (AID 169);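 further: 0% = growth of vehicle-treated yeast cultures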; conditions: S. cerevisiae wt2 strain growth inhibition, stronger effect = higher value
# Method in brief: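 This strain belongs to a panel of yeast strains with defined genetic alterations in DNA damage repair or cell cycle control. Compounds are applied, and growth inhibition is measured against vehicle-treated cultures.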
# [12] = NCI Yeast Anticancer Drug Screen. Data for the mlh1 strain (AID 171);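 further: 0% = growth of vehicle-treated control cultures of the same strain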; conditions: S. cerevisiae mlh1 strain growth inhibition, stronger effect = higher value
# Method in brief: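 Growth of the mutant yeast strain after compound exposure, expressed as inhibition relative to vehicle-only controls.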
# [13] = NCI Yeast Anticancer Drug Screen. Data for the mlh1 rad18 strain (AID 175); conditions: S. cerevisiae mlh1 rad18 strain growth inhibition, stronger effect = higher value
# Method in brief: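 Read-out is yeast growth inhibition, calculated against vehicle-only controls. The compound was applied to a strain engineered with DNA damage repair alterations.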
# [14] = NCI Yeast Anticancer Drug Screen. Data for the rad18 strain (AID 177); conditions: S. cerevisiae rad18 mutant growth inhibition, stronger effect = higher value
# Method in brief: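 Growth of the mutant yeast strain after compound exposure, normalised to vehicle-only cultures.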
# [15] = NCI Yeast Anticancer Drug Screen. Data for the rad50 strain (AID 155);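 further: 0% = growth of vehicle-only cultures of the same strain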; conditions: S. cerevisiae rad50 strain growth inhibition, stronger effect = higher value
# Method in brief: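 Readout: growth inhibition relative to vehicle-treated cultures. Compound exposure was carried out in a genetically defined yeast strain deficient in DNA damage repair.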
# [16] = NCI Yeast Anticancer Drug Screen. Data for the sgs1 strain (AID 173);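 further: 0% = growth of vehicle-only control cultures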; conditions: S. cerevisiae sgs1 mutant, stronger effect = higher value
# Method in brief: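 Growth of a yeast strain bearing a defined genetic alteration is measured after compound treatment. Inhibition is expressed relative to vehicle-only controls.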
# [17] = at 5.0 µM (retest, dose inferred, filed as 0.5)
# [18] = at 50.0 µM (retest, dose inferred, filed as 5.0)
compound,measurement,setting,value
CC1=C(CO)C2=C(C)C3(CC3)[C@@](C)(O)C(=O)C2=C1,growth inhibition,[1]; at 1.2 µM,1%
same,growth inhibition,[1]; at 3.7 µM,9%
same,growth inhibition,[1]; at 11.0 µM,27%
same,growth inhibition,[1]; at 33.0 µM,52%
same,growth inhibition,[1]; at 100.0 µM,81% (active)
same,growth inhibition,[2]; at 1.2 µM,0%
same,growth inhibition,[2]; at 3.7 µM,-1%
same,growth inhibition,[2]; at 11.0 µM,-1%
same,growth inhibition,[2]; at 33.0 µM,0%
same,growth inhibition,[2]; at 100.0 µM,-13%
same,growth inhibition,[3]; at 1.2 µM,-2%
same,growth inhibition,[3]; at 3.7 µM,0%
same,growth inhibition,[3]; at 11.0 µM,0%
same,growth inhibition,[3]; at 33.0 µM,2%
same,growth inhibition,[3]; at 100.0 µM,0%
same,growth inhibition,[4]; at 1.2 µM,-2%
same,growth inhibition,[4]; at 3.7 µM,-1%
same,growth inhibition,[4]; at 11.0 µM,-1%
same,growth inhibition,[4]; at 33.0 µM,-1%
same,growth inhibition,[4]; at 100.0 µM,0%
same,growth inhibition,[5]; at 1.2 µM,0%
same,growth inhibition,[5]; at 3.7 µM,-1%
same,growth inhibition,[5]; at 11.0 µM,1%
same,growth inhibition,[5]; at 33.0 µM,19%
same,growth inhibition,[5]; at 50.0 µM,-0.75%
same,growth inhibition,[5]; at 100.0 µM,66%
same,growth inhibition,[6]; at 1.2 µM,0%
same,growth inhibition,[6]; at 3.7 µM,-2%
same,growth inhibition,[6]; at 11.0 µM,5%
same,growth inhibition,[6]; at 33.0 µM,19%
same,growth inhibition,[6]; at 100.0 µM,59%
same,growth inhibition,[7]; at 50.0 µM,43.9%
same,growth inhibition,[8]; at 1.2 µM,-7%
same,growth inhibition,[8]; at 3.7 µM,-6%
same,growth inhibition,[8]; at 11.0 µM,-13%
same,growth inhibition,[8]; at 33.0 µM,-11%
same,growth inhibition,[8]; at 100.0 µM,-2%
same,growth inhibition,[9]; at 50.0 µM,18.3%
same,growth inhibition,[10]; at 1.2 µM,-4%
same,growth inhibition,[10]; at 3.7 µM,-5%
same,growth inhibition,[10]; at 11.0 µM,-8%
same,growth inhibition,[10]; at 33.0 µM,-14%
same,growth inhibition,[10]; at 50.0 µM,-40.2%
same,growth inhibition,[10]; at 100.0 µM,-13%
same,growth inhibition,[11]; at 1.2 µM,-2%
same,growth inhibition,[11]; at 3.7 µM,0%
same,growth inhibition,[11]; at 11.0 µM,-1%
same,growth inhibition,[11]; at 33.0 µM,-1%
same,growth inhibition,[11]; at 100.0 µM,3%
same,growth inhibition,[12]; at 1.2 µM,-1%
same,growth inhibition,[12]; at 3.7 µM,0%
same,growth inhibition,[12]; at 11.0 µM,1%
same,growth inhibition,[12]; at 33.0 µM,3%
same,growth inhibition,[12]; at 100.0 µM,8%
same,growth inhibition,[13]; at 50.0 µM,0.3%
same,growth inhibition,[14]; at 1.2 µM,44%
same,growth inhibition,[14]; at 3.7 µM,82% (active)
same,growth inhibition,[14]; at 11.0 µM,90% (active)
same,growth inhibition,[14]; at 33.0 µM,93% (active)
same,growth inhibition,[14]; at 100.0 µM,94% (active)
NCCc1ccc(OCc2ccccc2)c(OCc2ccccc2)c1,growth inhibition,[1]; at 1.2 µM,-8%
same,growth inhibition,[1]; at 3.7 µM,-5%
same,growth inhibition,[1]; at 11.0 µM,-6%
same,growth inhibition,[1]; at 33.0 µM,72% (active)
same,growth inhibition,[1]; at 100.0 µM,92% (active)
same,growth inhibition,[2]; at 1.2 µM,0%
same,growth inhibition,[2]; at 3.7 µM,-6%
same,growth inhibition,[2]; at 11.0 µM,-28%
same,growth inhibition,[2]; at 33.0 µM,74% (active)
same,growth inhibition,[2]; at 100.0 µM,97% (active)
same,growth inhibition,[3]; at 1.2 µM,-15%
same,growth inhibition,[3]; at 3.7 µM,-9%
same,growth inhibition,[3]; at 11.0 µM,-19%
same,growth inhibition,[3]; at 33.0 µM,11%
same,growth inhibition,[3]; at 100.0 µM,83% (active)
same,growth inhibition,[15]; at 1.2 µM,16%
same,growth inhibition,[15]; at 3.7 µM,17%
same,growth inhibition,[15]; [17],43%
same,growth inhibition,[15]; at 11.0 µM,35%
same,growth inhibition,[15]; at 33.0 µM,90% (active)
same,growth inhibition,[15]; [18],90% (active)
same,growth inhibition,[15]; at 50.0 µM,91.7% (active)
same,growth inhibition,[15]; at 100.0 µM,96% (active)
same,growth inhibition,[5]; at 1.2 µM,0%
same,growth inhibition,[5]; at 3.7 µM,3%
same,growth inhibition,[5]; [17],35%
same,growth inhibition,[5]; at 11.0 µM,8%
same,growth inhibition,[5]; at 33.0 µM,92% (active)
same,growth inhibition,[5]; [18],96% (active)
same,growth inhibition,[5]; at 50.0 µM,91.5% (active)
same,growth inhibition,[5]; at 100.0 µM,98% (active)
same,growth inhibition,[6]; at 1.2 µM,-27%
same,growth inhibition,[6]; at 3.7 µM,-21%
same,growth inhibition,[6]; at 11.0 µM,-3%
same,growth inhibition,[6]; at 33.0 µM,94% (active)
same,growth inhibition,[6]; at 100.0 µM,97% (active)
same,growth inhibition,[7]; [17],-16%
same,growth inhibition,[7]; [18],97% (active)
same,growth inhibition,[8]; at 1.2 µM,-1%
same,growth inhibition,[8]; at 3.7 µM,3%
same,growth inhibition,[8]; at 11.0 µM,-5%
same,growth inhibition,[8]; at 33.0 µM,41%
same,growth inhibition,[8]; at 100.0 µM,97% (active)
same,growth inhibition,[9]; [17],36%
same,growth inhibition,[9]; [18],82% (active)
same,growth inhibition,[10]; at 1.2 µM,12%
same,growth inhibition,[10]; at 3.7 µM,20%
same,growth inhibition,[10]; [17],-17%
same,growth inhibition,[10]; at 11.0 µM,35%
same,growth inhibition,[10]; at 33.0 µM,87% (active)
same,growth inhibition,[10]; [18],92% (active)
same,growth inhibition,[10]; at 100.0 µM,96% (active)
same,growth inhibition,[11]; at 1.2 µM,-15%
same,growth inhibition,[11]; at 3.7 µM,-12%
same,growth inhibition,[11]; at 11.0 µM,37%
same,growth inhibition,[11]; at 33.0 µM,95% (active)
same,growth inhibition,[11]; at 100.0 µM,97% (active)
same,growth inhibition,[12]; at 1.2 µM,-38%
same,growth inhibition,[12]; at 3.7 µM,-12%
same,growth inhibition,[12]; at 11.0 µM,43%
same,growth inhibition,[12]; at 33.0 µM,95% (active)
same,growth inhibition,[12]; at 100.0 µM,96% (active)
same,growth inhibition,[16]; at 1.2 µM,-8%
same,growth inhibition,[16]; at 3.7 µM,-5%
same,growth inhibition,[16]; at 11.0 µM,51%
same,growth inhibition,[16]; at 33.0 µM,95% (active)
same,growth inhibition,[16]; at 100.0 µM,96% (active)
same,growth inhibition,[13]; [17],24%
same,growth inhibition,[13]; [18],96% (active)
same,growth inhibition,[13]; at 50.0 µM,90.2% (active)
same,growth inhibition,[14]; at 1.2 µM,2%
same,growth inhibition,[14]; at 3.7 µM,15%
same,growth inhibition,[14]; at 11.0 µM,45%
same,growth inhibition,[14]; at 33.0 µM,91% (active)
same,growth inhibition,[14]; at 100.0 µM,94% (active)
